Reference: PubChem BioAssay (EPA / NIEHS)
Records with an inconclusive call do not appear. Activity calls are given as the source filed them. The calls were made as follows: active = hit-call score of the fitted dose curve at least 0.9, where 1 is the maximum; inconclusive = response in the unintended direction; inactive = score below 0.9.

Each compound was assayed against Nuclear receptor subfamily 1 group I member 3 (Homo sapiens) (UniProt Q14994) (assay: ATG_CAR_TRANS: Attagene TRANS-FACTORIAL HepG2 Assay for human Constitutive Androstane Receptor (CAR) (AID 2282969;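 also: activators raise reporter mRNA above DMSO so AC50 marks induction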)). Details: HepG2 Attagene TRANS-FACTORIAL CAR reporter.
Chain of Nuclear receptor subfamily 1 group I member 3 (Homo sapiens) (Q14994 whole entry, looked up): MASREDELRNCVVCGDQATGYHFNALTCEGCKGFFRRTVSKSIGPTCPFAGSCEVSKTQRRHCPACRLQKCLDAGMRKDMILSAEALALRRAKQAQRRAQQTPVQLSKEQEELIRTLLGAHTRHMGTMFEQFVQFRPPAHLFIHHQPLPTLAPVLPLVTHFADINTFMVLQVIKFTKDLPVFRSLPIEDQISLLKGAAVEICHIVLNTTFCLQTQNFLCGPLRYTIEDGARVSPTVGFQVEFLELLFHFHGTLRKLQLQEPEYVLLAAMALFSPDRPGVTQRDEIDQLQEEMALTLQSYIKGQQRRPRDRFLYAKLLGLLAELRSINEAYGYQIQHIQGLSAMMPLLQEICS
Description: ATG_TRANS is a cell-based, multiplexed-readout assay that uses HepG2, a human liver cell line, with measurements taken at 24 hours after chemical dosing in a 24-well plate.ATG_CAR_TRANS is one of 30 assay component(s) measured or calculated from the ATG_TRANS assay. It is designed to make measurements of mRNA induction, a form of inducible reporter, as detected with fluorescence intensity signals by Reverse transcription polymerase chain reaction (RT-PCR) and Capillary electrophoresis technology.Data from the assay component ATG_CAR_TRANS was analyzed into 1 assay endpoint. This assay endpoint, ATG_CAR_TRANS, was analyzed in the positive analysis fitting direction relative to DMSO as the negative control and baseline of activity. Using a type of inducible reporter, measures of mRNA for gain-of-signal activity can be used to understand the reporter gene at the transcription factor-level as they relate to the gene NR1I3. Furthermore, this assay endpoint can be referred to as a primary readout, because this assay has produced multiple assay endpoints where this one serves a reporter gene function. To generalize the intended target to other relatable targets, this assay endpoint is annotated to the nuclear receptor intended target family, where the subfamily is non-steroidal.
Human liver HepG2 cells are transiently transfected with multiple reporter transcription units (MRTUs) in 6-well plates using FuGene 6 reagent (Roche; 3 ml FuGene/1 mg DNA). The MRTU constructs are regulated by a cis-regulating element (promoter). […] A major difference between the CIS and TRANS system is that in CIS activities of endogenous TFs are measured, whereas the TRANS assay evaluates changes in activities of exogenous, chimeric NR-Gal4 proteins. […] At the end of 24 hour incubation, total RNA was isolated using TriZol reagent (Invitrogen). The isolated RNA is then reverse-transcribed using oligo(dT) primer and Mo-MLV reverse transcriptase (Invitrogen) with DNAse I (Ambion) treatment for 30 min. The one-tenth of the produced cDNA was amplified by PCR using Taq DNA polymerase (Invitrogen) and two reporter sequence-specific primers. The PCR products were fluorescently labeled by primer extension with 6-arboxyfluorescein (6-FAM) 5'-labeled reporter sequence-specific primer (2 min at 95 C, 20 s at 68 C and 10 min at 72 C) and these products were digested with 5U of HpaI (New England Biolabs) for 2h at 37 C. The fragments were purified using Qiaquick PCR columns (Qiagen), analyzed on an ABI 3130xL genetic analyzer (Applied Biosystems) with peak positions identified by using a set of X-rhodamine (ROX)-labeled MapMarker1000 molecular weight standards (BioVentures). The raw capillary electrophoresis data was processed using Attagraph software (Attagene).

outcome, inactive:
Cc1ccc(O)cc1
Clc1nc(Cl)c(Cl)c(Cl)c1Cl
Cc1ccc(N)cc1O
O=C(OC[C@H]1O[C@@H](OC(=O)c2cc(O)c(O)c(OC(=O)c3cc(O)c(O)c(O)c3)c2)[C@H](OC(=O)c2cc(O)c(O)c(OC(=O)c3cc(O)c(O)c(O)c3)c2)[C@@H](OC(=O)c2cc(O)c(O)c(OC(=O)c3cc(O)c(O)c(O)c3)c2)[C@@H]1OC(=O)c1cc(O)c(O)c(OC(=O)c2cc(O)c(O)c(O)c2)c1)c1cc(O)c(O)c(OC(=O)c2cc(O)c(O)c(O)c2)c1
Nc1nc2ncc(CNc3ccc(C(=O)N[C@@H](CCC(=O)O)C(=O)O)cc3)nc2c(=O)[nH]1
Cn1cnc([N+](=O)[O-])c1Sc1ncnc2nc[nH]c12
CCCCCCCCCCCCc1ccccc1
O=C(O)CCN(C1(C(=O)NO)CCCC1)S(=O)(=O)c1ccc(Oc2ccc(F)cc2)cc1
Cn1c(=O)c2c(ncn2C)n(C)c1=O
Cc1ccc(C)c(O)c1
CCOC(=O)COc1ccc2c(c1)CC(NCC(O)c1cccc(Cl)c1)CC2 (stereo not given)
CC(=O)c1ccc2c(c1)[C@H](NC(=O)c1ccc(F)cc1)[C@@H](O)C(C)(C)O2
O=c1n(CC2CO2)c(=O)n(CC2CO2)c(=O)n1CC1CO1 (stereo not given)
CCc1cc(SCc2sc(-c3ccc(C(F)(F)F)cc3)nc2CN2CCN(c3ccc(OC)cc3)CC2)ccc1OCC(=O)O
O=C(O)CC(O)C(=O)O (stereo not given)
CCNc1ccccc1
CCOC(=O)CC(CC(=O)OCC)(OC(C)=O)C(=O)OCC
C1=CCCC=CCCC=CCC1
CCCC(=O)OCC
C[C@](N)(Cc1ccc(O)c(O)c1)C(=O)O
CNCc1ccc(NC(=O)c2c[nH]c3c2C(=O)CCC3)cc1
COc1cccc(-c2ccc(/C=C\CN3CCCCCC3)cc2Cl)c1
CCN(C(=O)c1cc(C)cc(OC[C@H](C)Nc2ccncc2)c1)C(C)C
Cc1ccc(S(=O)(=O)O)cc1C
Cc1c(-c2cccnc2)c2ccccc2n1CCCCC(=O)O
CC(C)CCCCCCCOC(=O)CCCCC(=O)OCCCCCCCC(C)C
C=CC(=C)CCC=C(C)C
O=C(NS(=O)(=O)/C=C/c1ccccc1)c1ccc(F)cc1Cl
CC(C)(O)c1coc(S(=O)(=O)NC(=O)Nc2c3c(cc4c2CCC4)CCC3)c1
CN(C)c1ccc(N=NS(=O)(=O)O)cc1
